# Measurements taken from the supplement of paper PMC8728848.
# Where a chain is given by its changes, count along the chain named. This excerpt belongs to a sample that is enriched for the strongest signals.
# B1: ZG16p (Homo sapiens), O60844 (protein)
# chain: ARSSSYSGEYGGGGGKRFSHSGNQLDGPITALRVRVNTYYIVGLQVRYGKVWSDYVGGRNGDLEEIFLHPGESVIQVSGKYKWYLKKLLFVTDKGRYLSFGKDSGTSFNAVPLHPNTVLRFISGRSGSLINAIGLHWDVYPSSCSRC
# B2: ZG16p (Homo sapiens), O60844 (protein)
# chain: B1 chain with Y84F, N131D
# B3: Dectin-1 (Homo sapiens), Q9BXN2 (protein)
# chain: TMAIWRSNSGSNTLENGYFLSRNKENHSQPTQSSLEDSVTPTKAVKTTGVLSSPCPPNWIIYEKSCYLFSMSLNSWDGSKRQCWQLGSNLLKIDSSNELGFIVKQVSSQPDNSFWIGLSRPQTEVPWLWEDGSTFSSNLFQIRTTATQENPSPNCVWIHVSVIYDQLCSVPSYSICEKKFSM
# Assays:
# Experiment in all cases: glycan array binding signal (z-score within array); higher = stronger binding
# [1] = biological target: Gal(b1-4)GlcNAc(b1-2)Man(a1-6)[GlcNAc(b1-2)Man(a1-3)]Man(b1-4)GlcNAc(b1-4)[Fuc(a1-6)]GlcNAc; settings: glycan notation: IUPAC condensed, linker removed
# Procedure, shortened: (§1)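 The binding signal is a Z-score computed within each array. Data were drawn from 3228 arrays in the Consortium for Functional Glycomics database, restricted to those with a known protein sequence. Scores were averaged over arrays of the same protein sequence at different concentrations or buffers, and over linkers, and negative values can be taken as non-binding.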
# [2] = biological target: Gal(b1-4)GlcNAc(b1-2)[Gal(b1-4)GlcNAc(b1-4)]Man(a1-3)[Gal(b1-4)GlcNAc(b1-2)[Gal(b1-4)GlcNAc(b1-6)]Man(a1-6)]Man(b1-4)GlcNAc(b1-4)GlcNAc; settings: glycan notation: IUPAC condensed, linker removed; mutation: D151N
# Procedure, shortened: as §1
# [3] = biological target: GlcNAc(b1-2)Man(a1-3)[GlcNAc(b1-2)Man(a1-6)]Man(b1-4)GlcNAc(b1-4)GlcNAc; settings: glycan notation: IUPAC condensed, linker removed; mutation: D151N
# Procedure, shortened: as §1
# [4] = biological target: GlcNAc(b1-2)[GlcNAc(b1-4)]Man(a1-3)[GlcNAc(b1-2)Man(a1-6)][GlcNAc(b1-4)]Man(b1-4)GlcNAc(b1-4)GlcNAc; settings: glycan notation: IUPAC condensed, linker removed; mutation: D151N
# Procedure, shortened: as §1
# [5] = biological target: HexA(a1-3)GalNAc4S(b1-4)GlcA(b1-3)GalNAc4S(b1-4)GlcA(b1-3)GalNAc4S(b1-4)GlcA(b1-3)GalNAc4S(b1-4)GlcA(b1-3)GalNAc4S(b1-4)GlcA(b1-3)GalNAc4S(b1-4)GlcA(b1-3)GalNAc4S(b1-4)GlcA(b1-3)GalNAc4S; settings: glycan notation: IUPAC condensed, linker removed; mutation: D151N
# Procedure, shortened: as §1
# [6] = biological target: Gal(b1-4)GlcNAc(b1-2)Man(a1-6)[Man(a1-3)]Man(b1-4)GlcNAc(b1-4)GlcNAc; settings: glycan notation: IUPAC condensed, linker removed; mutation: Y104F
# Procedure, shortened: as §1
# [7] = biological target: Gal(b1-4)GlcNAc(b1-2)[Gal(b1-4)GlcNAc(b1-4)]Man(a1-3)[Fuc(a1-3)[Gal(b1-4)]GlcNAc(b1-2)Man(a1-6)]Man(b1-4)GlcNAc(b1-4)GlcNAc; settings: glycan notation: IUPAC condensed, linker removed; mutation: Y104F
# Procedure, shortened: as §1
# [8] = biological target: Glc(b1-3)Glc(b1-3)Glc(b1-3)Glc(b1-3)Glc(b1-3)Glc; settings: glycan notation: IUPAC condensed, linker removed; mutation: Y104F
# Procedure, shortened: as §1
# [9] = biological target: Man(a1-3)Man(b1-4)GlcNAc; settings: glycan notation: IUPAC condensed, linker removed; mutation: Y104F
# Procedure, shortened: as §1
# [10] = biological target: Xyl(b1-2)[Man(a1-3)][Man(a1-6)]Man(b1-4)GlcNAc(b1-4)GlcNAc; settings: glycan notation: IUPAC condensed, linker removed; mutation: Y104F
# Procedure, shortened: as §1
# [11] = biological target: Glc(a1-4)Glc; settings: glycan notation: IUPAC condensed, linker removed
# Procedure, shortened: as §1
# [12] = biological target: Glc(a1-6)Glc; settings: glycan notation: IUPAC condensed, linker removed
# Procedure, shortened: as §1
# [13] = biological target: Glc(b1-2)Glc(b1-2)Glc(b1-2)Glc(b1-2)Glc; settings: glycan notation: IUPAC condensed, linker removed
# Procedure, shortened: as §1
# [14] = biological target: Glc(b1-3)Glc(b1-3)Glc(b1-3)Glc(b1-3)Glc; settings: glycan notation: IUPAC condensed, linker removed
# Procedure, shortened: as §1
# [15] = biological target: Glc(b1-3)Glc(b1-3)Glc(b1-3)Glc(b1-3)Glc(b1-3)Glc(b1-3)Glc(b1-3)Glc(b1-3)Glc(b1-3)Glc(b1-3)Glc; settings: glycan notation: IUPAC condensed, linker removed
# Procedure, shortened: as §1
# [16] = biological target: Glc(b1-3)Glc(b1-3)Glc(b1-3)Glc(b1-3)Glc(b1-3)Glc(b1-3)Glc(b1-3)Glc(b1-3)Glc(b1-3)Glc(b1-3)Glc(b1-3)Glc; settings: glycan notation: IUPAC condensed, linker removed
# Procedure, shortened: as §1
# [17] = biological target: Glc(b1-3)Glc(b1-3)Glc(b1-3)Glc(b1-3)Glc(b1-3)Glc(b1-3)Glc(b1-3)Glc(b1-3)Glc(b1-3)Glc(b1-3)Glc(b1-3)Glc(b1-3)Glc; settings: glycan notation: IUPAC condensed, linker removed
# Procedure, shortened: as §1
# [18] = biological target: Glc(b1-3)Glc(b1-3)Glc(b1-3)Glc(b1-3)Glc(b1-3)Glc(b1-3)Glc(b1-3)[Glc(b1-6)]Glc(b1-3)Glc; settings: glycan notation: IUPAC condensed, linker removed
# Procedure, shortened: as §1
# [19] = biological target: Glc(b1-4)Glc(b1-4)Glc(b1-4)Glc(b1-4)Glc(b1-4)Glc(b1-4)Glc(b1-4)Glc(b1-4)Glc; settings: glycan notation: IUPAC condensed, linker removed
# Procedure, shortened: as §1
# [20] = biological target: Glc(b1-6)Glc(b1-6)Glc(b1-6)Glc(b1-6)Glc(b1-6)Glc(b1-6)Glc(b1-6)Glc; settings: glycan notation: IUPAC condensed, linker removed
# Procedure, shortened: as §1
# [21] = biological target: Glc(b1-6)Glc(b1-6)Glc(b1-6)Glc(b1-6)Glc(b1-6)Glc(b1-6)Glc(b1-6)Glc(b1-6)Glc; settings: glycan notation: IUPAC condensed, linker removed
# Procedure, shortened: as §1
# [22] = biological target: Man(b1-4)Man(b1-4)Man(b1-4)Man; settings: glycan notation: IUPAC condensed, linker removed
# Procedure, shortened: as §1
binder,measurement,setting,value
B1,glycan array binding signal (z-score),[1]; mutation: D151N,-0.565
same,glycan array binding signal (z-score),[2],-0.44
same,glycan array binding signal (z-score),[3],-0.565
same,glycan array binding signal (z-score),[4],-0.565
same,glycan array binding signal (z-score),[5],5.03
B2,glycan array binding signal (z-score),[1]; mutation: Y104F,-0.485
same,glycan array binding signal (z-score),[6],-0.485
same,glycan array binding signal (z-score),[7],-0.485
same,glycan array binding signal (z-score),[8],2.84
same,glycan array binding signal (z-score),[9],0.015
same,glycan array binding signal (z-score),[10],-0.331
B3,glycan array binding signal (z-score),[11],-0.145
same,glycan array binding signal (z-score),[12],-0.145
same,glycan array binding signal (z-score),[13],-0.145
same,glycan array binding signal (z-score),[14],-0.145
same,glycan array binding signal (z-score),[15],0.976
same,glycan array binding signal (z-score),[16],5
same,glycan array binding signal (z-score),[17],9.53
same,glycan array binding signal (z-score),[18],-0.145
same,glycan array binding signal (z-score),[19],-0.145
same,glycan array binding signal (z-score),[20],-0.145
same,glycan array binding signal (z-score),[21],-0.145
same,glycan array binding signal (z-score),[22],-0.082
